In the library only some 14% were active in any assay of this set; here they are far more common.
HCV inh: HCV inhibition; Huh7.5.1 HCVcc-Cre infection, luciferase reporter, 44 h; Potency, µM (titrated, usually from 41.8 µM), usual class: inhibitors; 3.4% of 340,000 active; AID 651820
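Luciferase read-out (15 sec integration) after a 15 min room-temperature substrate step quantifies HCVcc-Cre infection. Cells, 1,000 per well, had compound added 4 h post-plating, then virus at ~0.5 moi, and were cultured 44 h.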
Marburg entry inh: inhibitors of Marburg virus binding or cell entry; Marburg virus pseudotyped entry inhibition, cell reporter; 1.8% of 300,000 active; Potency, µM (highest dose often 37.8 µM), actives largely listed as inhibitors; AID 540276; calls by dose curve; tested in HEK293 cells
Pf growth 96h: inhibits malaria parasite growth, 96 h; P. falciparum luciferase reporter growth, 96 h; Potency, µM (series often up to 28.7 µM), actives largely listed as inhibitors; 6.9% of 320,000 active
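Compounds incubated with erythrocytes infected by luciferase-expressing P. falciparum (2% hematocrit, 0.05% parasitemia final) for 96 hours, 37 C in 5% CO2. Growth inhibition scored as decreased luciferase luminescence.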
HCMV inh: inhibitors of human cytomegalovirus; 4.5% of 410,000 active; HFF cells, HCMV-luciferase reporter, 72 h; hits give low values; activity change, negative = inhibition, % at 57.5 µM; AID 1259415; in the data active = activity change below about -60%; inconclusive = no clear call, values can overlap the other calls; inactive = above about -39%
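Screen run at 2 compound doses on HFFs infected with reporter HCMV, MOI 1 PFU/cell. Luciferase activity from cell lysates at 72 h post infection gave inhibition relative to buffer-only and Salinomycin wells.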
Pf growth 48h: P. falciparum growth inhibition at 48 hours (one generation); P. falciparum luciferase growth in erythrocytes, 48 h; Potency, µM (series often up to 28.7 µM), usual class: inhibitors; 5.9% of 310,000 active; AID 504832
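In quantitative HTS format, infected erythrocytes bearing luciferase-reporter parasites were treated for a single generation at 37 C. Luminescence after adding detection reagent served as the growth measure.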
LASV entry inh: blocks Lassa virus binding to or entry into cells; Lassa virus pseudotype entry inhibition, cell reporter; Potency, µM (doses to about 37.9 µM), actives largely listed as inhibitors; 1.2% of 300,000 active; AID 540256; calls by dose curve; tested in HEK293 cells; also: nearly all actives have a fitted effect of over 50% in size
Hits are given with their value; i = inactive; ? = inconclusive; nt = no result given; [ ] = another dose, or the depositor's remark. Unless noted, calls follow the shape of the dose curve; as a rule, active = well fitted inhibition curve with a large enough effect; inconclusive = small, poorly fitted or top-dose-only effect, or another doubt; inactive = no such curve, though single readings can be large or run the other way.

SMILES	HCV inh	Marburg entry inh	Pf growth 96h	HCMV inh	Pf growth 48h	LASV entry inh
CCOC(=O)c1c(NC(=O)CC)sc2c1CCN(Cc1ccccc1)C2	11µM	nt	i	i	?	nt
CCn1c(Cc2cccn2C)nnc1SCC(=O)c1ccc(C)cc1	i	?	15µM	i	13µM	i
CCCCCn1c(CNC(=O)c2cccs2)nc2ccccc21	i	?	0.59µM	i	?	i
Cc1ccc2[nH]cc(C(c3ccccc3)c3ccc(C)s3)c2c1 (stereo unspecified)	nt	?	nt	-100	nt	?
C=CCSc1nc2ccccc2n1C(=O)/C=C/c1cc(OC)c(OC)c(OC)c1	6.31µM	13µM	i	-110.5	?	9.2µM
CCOc1ccccc1N1Cc2cc(C)c(C)cc2C1	?	nt	?	i	13µM	nt
Cn1c(=S)c2[nH]c(SCCN3CCCC3)nc2n(C)c1=O	i	nt	?	i	12µM	nt
COc1cc(C(=O)NCC(c2cccs2)S(=O)(=O)c2cccs2)cc(OC)c1OC (stereo unspecified)	nt	nt	nt	i	nt	i
COc1cccc(C(=O)C[n+]2cccc3cc(OC)ccc32)c1	i	nt	?	i	10.4µM	nt
N#CCCN1CCN(C(CNS(=O)(=O)c2ccc(Cl)cc2)c2ccccc2)CC1 (stereo unspecified)	i	i	5.22µM	i	i	i
CCCn1c(N)c(N(CCOC)C(=O)CSCC(=O)Nc2cccc(C)c2)c(=O)[nH]c1=O	i	i	i	i	i	i
CN(C)C(=O)c1ccc(-n2nc(C(F)(F)F)c3c2CCCC3)cc1	10µM	?	?	i	i	i
CCCOc1ccc(F)cc1-c1cc(C(=O)NCc2cccc(C(F)(F)F)c2)[nH]n1	nt	nt	nt	i	nt	nt
Nc1ncnc2occ(-c3ccc(NC(=O)Nc4cc(C(F)(F)F)cc(C(F)(F)F)c4)cc3)c12	nt	nt	nt	nt	nt	19.9µM
Cc1onc(-c2ccccc2)c1C(=O)OCC(=O)N(C)c1ccccc1	i	i	nt	i	nt	?
COc1coc(C(O)CN)cc1=O (stereo unspecified)	i	i	i	i	i	i
COc1ccc(/C=C2\Cc3ccccc3C2=O)cc1OC	i	nt	i	?	i	nt
Cc1ccccc1C(N)c1ccncc1 (stereo unspecified)	i	nt	5.9µM	i	i	nt
CC(C)C[C@H]1CNC(=S)N1C[C@H]1CCCN1C[C@H](CC(C)C)N1C[C@H](Cc2ccc(O)cc2)N(CC2CCCCCC2)C1=S	nt	nt	nt	-101.4	nt	nt
CC(Nc1nc(-c2ccc3c(c2)NC(=O)CO3)cs1)c1ccccc1 (stereo unspecified)	11µM	?	?	?	i	i
CC(C)(C)NC(=O)C(c1ccc(-c2ccccc2)cc1)N(C[C@H]1CC[C@@H]([C@@H]2CC[C@H](CO)O2)O1)C(=O)c1ccc(-c2ccccc2)cc1 (stereo partly specified)	i	nt	nt	nt	nt	nt
COc1ccc(CNC(=O)Cn2nc(C(F)(F)F)c(Br)c2C)cc1	i	nt	i	i	i	nt
COc1ccc(C(C(=O)NC2CCCCC2)N(C(=O)CCCC(=O)Nc2ccccn2)c2ccc3c(c2)OCCO3)cc1 (stereo unspecified)	i	i	9.28µM	i	?	?
N=c1c(C(=O)NC2CCCCC2)cc2c(=O)n3ccccc3nc2n1CCc1ccccc1	?	i	1.7µM	i	1.5µM	i
C/C=C/CSc1nc2c(c(=O)[nH]c(=O)n2C)n1Cc1ccc(C)cc1	i	nt	?	i	13µM	nt
SMILES	HCV inh	Marburg entry inh	Pf growth 96h	HCMV inh	Pf growth 48h	LASV entry inh
CC(C)c1ccc(CN2CCN(C(=O)CSc3nnnn3C3CC3)CC2)cc1	5.6µM	nt	12µM	-90	7.4µM	nt
Cc1cccc(NC(=O)CNC(=O)c2cccc(-n3cccc3)c2)c1C	i[8.37 µM]	i	i	i	i	i
CC(C)c1ccc(C2CC(=O)c3cnc(N4CCc5ccccc5C4)nc3C2)cc1 (stereo unspecified)	i	i	i	i	i	i
Cc1ccc(C(=O)NN=C2CCCCCC2)s1	i	nt	i	?	i	nt
COc1ccc(C)cc1NC(=O)C(=O)c1cn(CC(=O)N2CCCC2)c2ccccc12	nt	?	8.3µM	?	?	i
COc1ccc(C2C(C#N)=C(N)N(c3cccnc3)C3=C2C(=O)CCC3)cc1Cn1cc([N+](=O)[O-])cn1 (stereo unspecified)	i	i	?	i	?	i
Cc1nc(SC(C)C(=O)NCC2CCCO2)c2cc(-c3ccccc3)sc2n1 (stereo unspecified)	i	0.63µM	?	-89	?	0.5µM
CCCC(=O)Nc1nc2ccc(NC(=O)c3ccc(Br)o3)cc2s1	7.94µM	?	i	i	?	i
COc1ccc(-n2c3c(cc(C(=O)N4CCN(CCO)CC4)c2=O)C(=O)CC(C)(C)C3)cc1	i	i	10µM	i	i	i
Cc1nn2c(NCCOCCO)c3c(nc2c1-c1ccccc1)CCCC3	11.2µM	?	?	nt	i	i
Cc1ccccc1NC(=S)NCc1ccco1	?	i	0.33µM	i	i	i
CCOc1ccccc1NC(=O)CCNS(=O)(=O)c1cccc2nonc12	?	i	?	i	i	?
Cc1cccc(C(=O)N2c3ncnn3C3(CCCCC3)[C@@H]3CCCC[C@@H]32)c1	nt	i	nt	i	nt	i
COC(=O)c1c(NC(=O)CCCOc2ccc(C)cc2)sc2c1C(C(=O)OC)CC2 (stereo unspecified)	nt	nt	nt	i	nt	i
CCC[C@@H](CN[C@@H](CNC)[C@H](C)CC)NCC1CCC(C(C)(C)C)CC1 (stereo partly specified)	7.94µM	nt	3.29µM	-99.0	?	nt
CCOC(=O)C1CCCN(C(=O)c2cc(OC)ccc2Br)CC1 (stereo unspecified)	nt	nt	nt	i	nt	nt
c1ccc2cc(N3CCCCC3)ccc2c1	i	i	nt	i	nt	i
Cc1ccc(CN2CCN(Cc3cccn3-c3ccccn3)CC2CCO)cc1 (stereo unspecified)	i	nt	i	i	i	nt
CCN1CCN(C(=O)CCc2nc3ccccc3c(=O)[nH]2)CC1	i	i	i	i	i	i
C=CCNc1nc2c(c(=O)n(C)c(=O)n2C)n1CCCCCC	?	?	i	-96	?	i
Cc1ccc(NC(=O)C[n+]2ccn(C3=C([O-])c4ccccc4C3=O)c2)cc1	i	i	i	i	i	i
OCCC1CN(Cc2ccccc2-c2ccco2)CCN1Cc1ccccc1 (stereo unspecified)	i	?	9.28µM	i	?	i
Cc1ccc(S(=O)(=O)N(CC(=O)N2CCC(C)CC2)c2ccccc2)cc1	i	i	i	i	12µM	i
O=[N+]([O-])c1ccc(N2CC2)c([N+](=O)[O-])c1	i	?	nt	i	nt	i
O=S(=O)(c1ccccc1)N1CCN(c2ccccc2)CC1	i	nt	i	i	i	nt
Cc1c(Cl)c([N+](=O)[O-])nn1CCCC(=O)Nc1ccc(Cl)cc1Cl	i	i	12µM	i	i	i
CN1CCN(C(=O)c2ccc3c(c2)N(Cc2cccc(Cl)c2)C(=O)c2ccccc2S3=O)CC1 (stereo unspecified)	i	nt	nt	i	nt	nt
CCN(Cc1ccccc1)C(=O)c1cc2c(OC)c(OC)c(OC)cc2[nH]1	i	nt	8.28µM	i	nt	nt

High-throughput results from PubChem BioAssay.
